Source: the supplement of paper PMC8253809

What was measured:
Assay in all cases: growth inhibition (% activity, log2 RLU normalised to DMSO / staurosporine); higher = more growth inhibition
Conditions in all cases: 33 µM
DIPGX29 = tested on: DIPGX29 (H3.3 K27M diffuse intrinsic pontine glioma line)
Method in brief: (§1)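 In triplicate, pHGG cell lines and H9-derived neural stem cells were treated for 7 days at 37 °C, 5% CO2 with approved drugs at a single final concentration of about 33 μM, added by pin tool. CellTiter-Glo luminescence, after log2 transformation, was normalised on each plate to % activity between solvent and positive control wells. Growth inhibition is reported as the median across replicates.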

DIPGX37 = tested on: DIPGX37 (H3.3 K27M diffuse intrinsic pontine glioma line)
Method in brief: as §1

DIPGX7 = tested on: DIPGX7 (H3.3 K27M diffuse intrinsic pontine glioma line)
Method in brief: as §1

DIPGX9 = tested on: DIPGX9 (diffuse intrinsic pontine glioma line)
Method in brief: as §1

HGGX39 = tested on: HGGX39 (paediatric high-grade glioma line)
Method in brief: as §1

HGGX6 = tested on: HGGX6 (H3.3 G34R paediatric high-grade glioma line)
Method in brief: as §1

HNSC = tested on: HNSC
Method in brief: as §1

SUDIPGIV = tested on: SUDIPGIV (diffuse intrinsic pontine glioma line)
Method in brief: as §1

SUDIPGVI = tested on: SUDIPGVI (diffuse intrinsic pontine glioma line)
Method in brief: as §1

SUDIPGXIII = tested on: SUDIPGXIII (diffuse intrinsic pontine glioma line)
Method in brief: as §1

Structure (SMILES) | growth inhibition (DIPGX29) | growth inhibition (DIPGX37) | growth inhibition (DIPGX7) | growth inhibition (DIPGX9) | growth inhibition (HGGX39) | growth inhibition (HGGX6) | growth inhibition (HNSC) | growth inhibition (SUDIPGIV) | growth inhibition (SUDIPGVI) | growth inhibition (SUDIPGXIII)
CO[C@@]1(NC(=O)C(C(=O)O)c2ccc(O)cc2)C(=O)N2C(C(=O)O)=C(CSc3nnnn3C)CO[C@@H]21 (stereo not given in full) | -1.75% | -0.992% | -0.554% | -0.636% | -0.0428% | 0.31% | -3.08% | -1.1% | 0.787% | -4.5%
CCCCC[C@H](O)/C=C/[C@H]1[C@H](O)CC(=O)[C@@H]1CCCCCCC(=O)O | 1.8% | 0.835% | 1.87% | 1.68% | 3.82% | 4.44% | 0.983% | 2.69% | 1.52% | 0.878%
NC(CO)(CO)CO | 0.378% | 1.73% | 0.549% | 1.18% | 1.76% | 0.412% | 0.671% | 1.48% | 2.52% | 0.677%
NC12CC3CC(CC(C3)C1)C2 | 0.311% | -1.43% | 0.524% | 0.931% | 2.31% | 1.23% | -2.35% | 0.117% | 0.782% | -2.09%
O=C(O[C@H]1CN2CCC1CC2)N1CCc2ccccc2[C@@H]1c1ccccc1 | 1.49% | -0.261% | -0.506% | -0.425% | 1.75% | 0.102% | -0.949% | -0.487% | 1.06% | 1.13%
C[N+]1(C)CCC(=C(c2ccccc2)c2ccccc2)CC1 | 1.61% | 4.65% | 2.7% | 2.75% | 2.04% | -0.684% | 23.1% | 4.27% | 8.89% | 1.56%
NS(=O)(=O)c1cc2c(cc1Cl)NC(C(Cl)Cl)NS2(=O)=O (stereo not given) | 1.16% | 4.01% | 3.24% | 5.41% | 4.4% | 5.05% | -0.78% | -3.21% | 2.47% | 0.0927%
NNc1nncc2ccccc12 | -0.649% | 0.926% | -0.1% | 1.44% | 2.03% | 0.883% | -1.94% | 2.81% | -2.33% | -0.215%
C#C[C@]1(O)CC[C@H]2[C@@H]3CCc4cc(O)ccc4[C@H]3CC[C@@]21C | 0.982% | 1.91% | 0.741% | 0.29% | 0.261% | 2.48% | 0.451% | -1.64% | 1.36% | 0.6%
NC(=O)c1cccnc1 | -0.689% | -1.05% | -0.0852% | 0.951% | 0.786% | 0.835% | 0.303% | -0.404% | -0.906% | 0.194%
COc1cc2nccc(Oc3ccc(NC(=O)C4(C(=O)Nc5ccc(F)cc5)CC4)cc3)c2cc1OC | 2.36% | 6.14% | 9.24% | 6.67% | 4.78% | 17.7% | 42% | 0.288% | 5.98% | 2%
CC1(C)O[C@@H]2C[C@H]3[C@@H]4C[C@H](F)C5=CC(=O)C=C[C@]5(C)[C@@]4(F)[C@@H](O)C[C@]3(C)[C@]2(C(=O)CO)O1 | 5.9% | 6.05% | 2.96% | 7.24% | 5.97% | 3.53% | 1.69% | 1.18% | 3.97% | -0.393%
C1N2CN3CN1CN(C2)C3 | 1.11% | 3.51% | 1.18% | 2.53% | 3.89% | 2.47% | 0.987% | 1.56% | 1.89% | -0.234%
COc1cc(C(C)=O)ccc1OCCCN1CCC(c2noc3cc(F)ccc23)CC1 | 1.79% | 0.322% | 12.7% | 0.361% | 4.35% | 0.871% | 0.367% | 2.3% | -12.2% | 4.02%
c1cnc2cc3c(cc2n1)[C@@H]1CNC[C@H]3C1 | 1.18% | -2.8% | 1.78% | 0.684% | 0.561% | 1.15% | 0.349% | -0.44% | -0.35% | -1.07%
N#Cc1c(N(CC(=O)O)CC(=O)O)sc(C(=O)O)c1CC(=O)O | -0.0468% | -1.11% | -0.504% | 1.29% | 1.34% | -1.45% | 27.7% | 1.52% | 0.043% | -2.77%
CC(=O)N[C@H]1[C@H]([C@H](O)[C@H](O)CO)OC(C(=O)O)=C[C@@H]1NC(=N)N | 1.23% | 2.89% | 2.14% | 1.62% | 1.17% | -2.7% | 7.75% | 1.46% | 2.82% | 2.15%
CCN(CC)C(=O)/C(C#N)=C/c1cc(O)c(O)c([N+](=O)[O-])c1 | -0.0111% | 1.83% | -1.51% | 0.533% | 0.054% | -0.625% | -2.42% | -1.01% | -0.299% | 1.29%
Nc1nc2n[nH]nc2c(=O)[nH]1 | 14.5% | 13.2% | 14.4% | 22.6% | 17.5% | 13.7% | 56.2% | 32.2% | 1.16% | 1.25%
NCC(=O)CCC(=O)O | -0.565% | 0.832% | -1.28% | 0.54% | 0.759% | 1.54% | -1.87% | 0.45% | 0.00902% | 0.537%
OC(CCN1CCCCC1)(c1ccccc1)c1ccccc1 | -0.46% | 1.3% | -0.768% | -0.762% | -0.68% | 0.348% | -1.66% | -1.24% | 0.131% | 1.07%
